# Reference: PubChem BioAssay (NCATS)
# “And” between values parts separate entries of the source, which are not always exact repeats. Equal entries are not always repeated. Unmarked numbers belong to inactive results. Records with an inconclusive call do not appear. The source made the active and inactive calls. Unless noted, calls come from the whole dose curve; as a rule, active = well fitted curve in the direction sought with a large enough effect; inconclusive = small, poorly fitted or top-dose-only effect, or another doubt; inactive = no such curve, though single readings can be large; an effect the other way counts as inactive or inconclusive.
# Key:
# [1] = Drug repurposing screens with cells derived from glioblastoma tumor samples (AID 1345199); details: GBM patient neurospheres viability, ATP luminescence, 48 h; note: nearly all actives have a fitted effect of over 40% in size; note: potency is the fitted concentration of half-maximal effect; for activity, negative = cell killing: % is set by controls: 0 for no effect and ±100 for the full control effect
# In short: (§1)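 Four patient lines of CD133+ GBM neurospheres were screened at several concentrations; hits were retested in those lines plus three slower-growing GBM lines, using 48-hour treatment and ATP-based viability.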
# astro = control astrocytes; assay: as above; details: viability, ATP luminescence, 48 h; series mostly up to 45.9 µM
# In short: as §1
# [2] = target: Nuclear receptor subfamily 1 group I member 2 (Rattus norvegicus) (UniProt Q9R1A7); assay: qHTS assay for small molecule activators of the rat pregnane X receptor (rPXR) signaling pathway (AID 651751; call rule not given here; note: 0% is about no effect); details: rPXR reporter cells, luciferase (One-Glo), 24 h
# [3] = qHTS assay for small molecule activators of the human pregnane X receptor (PXR) signaling pathway (AID 720659; call rule not given here; note: 0% is about no effect); details: DPX-2 HepG2 CYP3A4-luciferase, 24 h; series mostly up to 92.3 µM
# [4] = qHTS assay to identify inhibitors of the type 1 interferon - major histocompatibility complex class I in skeletal muscle: Counter screen cell viability and HiBit confirmation (AID 1347412); details: iHSKM muscle cells + IFN-b, HiBiT or CellTiter-Glo, 24 h; Potency: HiBiT; Viability, at 45.9 µM (top of the series); note: % is set by controls: 0 for no effect and ±100 for the full control effect; nearly all actives have a fitted effect of over 60% in size
# In short: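 Duplicate plates, pinned identically: one read for HiBiT-tagged endogenous HLA-B luminescence, the other for ATP-content viability via CellTiter Glo. Cells were genome-engineered human myoblasts given 4 ng/ml IFN-b; compounds 12-pt, 1:3 from 46 uM final; 24 hr exposure.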
# [5] = at 45.9 µM (top of the series), tumour line B
# [6] = at 45.9 µM (top of the series), tumour line D
# [7] = at 46.1 µM (top of the series), tumour line C
# [8] = at 46 µM (top of the series), tumour line A
# [9] = at 21.2 µM (top of the series), tumour line B
# Nuclear receptor subfamily 1 group I member 2 (Rattus norvegicus), sequence (Q9R1A7 whole entry, looked up): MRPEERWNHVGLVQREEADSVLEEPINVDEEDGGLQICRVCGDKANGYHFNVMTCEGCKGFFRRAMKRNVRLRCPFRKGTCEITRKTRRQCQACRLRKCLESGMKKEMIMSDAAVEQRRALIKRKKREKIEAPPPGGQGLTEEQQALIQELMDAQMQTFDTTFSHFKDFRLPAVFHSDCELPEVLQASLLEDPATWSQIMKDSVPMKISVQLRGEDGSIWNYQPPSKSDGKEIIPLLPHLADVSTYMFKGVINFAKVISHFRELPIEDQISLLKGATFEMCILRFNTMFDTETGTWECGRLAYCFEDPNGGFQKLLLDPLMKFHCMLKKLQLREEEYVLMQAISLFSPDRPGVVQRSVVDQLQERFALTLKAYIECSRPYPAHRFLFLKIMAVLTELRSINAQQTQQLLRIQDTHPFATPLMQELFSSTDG
smiles,measurement,setting,value
O=C(O)C(Cl)(Cl)Cl,"activity, negative = cell killing",[1]; [5],-5.78%
same,"activity, negative = cell killing",[1]; [6],4.24%
same,"activity, negative = cell killing",[1]; [7],3.74%
same,Potency,astro,inactive
same,max response,[2],6.71% and 3.85%
same,outcome,[3],inactive
CCC1(c2ccccc2)C(=O)NC(=O)N(C(=O)c2ccccc2)C1=O (stereo not drawn),"activity, negative = cell killing",[1]; [5],-17.6%
same,"activity, negative = cell killing",[1]; [6],-13.8%
same,"activity, negative = cell killing",[1]; [7],-23.5%
same,Potency,astro,inactive
[O]=[Cr](=[O])([OH])[O][Cr](=[O])(=[O])[OH],"activity, negative = cell killing",[1]; [6],-3.21%
same,"activity, negative = cell killing",[1]; [7],-22.8% and -5.59%
same,Potency,astro,inactive
C[C@]12CC[C@H](O)C[C@H]1CC[C@@H]1[C@@H]2CC[C@]2(C)[C@@H](c3ccc(=O)oc3)C[C@H]3O[C@]132,Potency,astro,1.58 µM (active)
CC[N+](C)(CC)CCOC(=O)C(O)(c1ccccc1)c1ccccc1,"activity, negative = cell killing",[1]; [5],-10.1%
same,"activity, negative = cell killing",[1]; [6],-2.57%
same,"activity, negative = cell killing",[1]; [8],-29.2%
same,Potency,astro,inactive
OC(c1ccccc1)(c1ccccc1)C1CN2CCC1CC2 (stereo not drawn),"activity, negative = cell killing",[1]; [5],-13.1%
same,Potency,[1]; tumour line A,12.6 µM (active)
same,Potency,astro,inactive
CCCCCCCCOC(=O)c1ccccc1C(=O)OCCCCCCCC,"activity, negative = cell killing",[1]; [5],-18%
same,"activity, negative = cell killing",[1]; [6],6.99%
same,"activity, negative = cell killing",[1]; [7],-8.6%
same,Potency,astro,inactive
same,max response,[2],-1.02% and 3.16%
same,outcome,[3],inactive
CCC/C=C/C=C/C(=O)O[C@H]1/C(=C/C(=O)OC)C[C@H]2C[C@H]([C@@H](C)O)OC(=O)C[C@H](O)C[C@@H]3C[C@H](OC(C)=O)C(C)(C)[C@](O)(C[C@@H]4C/C(=C/C(=O)OC)C[C@H](/C=C/C(C)(C)[C@]1(O)O2)O4)O3,"activity, negative = cell killing",[1]; [5],-7.48%
same,"activity, negative = cell killing",[1]; [6],-24.1%
same,Potency,astro,inactive
CN1CCCC(=C(c2cccs2)c2cccs2)C1,"activity, negative = cell killing",[1]; [5],-10.4%
same,"activity, negative = cell killing",[1]; [6],-24.1%
same,Potency,astro,inactive
CN1[C@@H]2CC[C@H]1CC(OC1c3ccccc3CCc3ccccc31)C2 (stereo partly drawn),"activity, negative = cell killing",[1]; [9],-28.8%
same,Potency,[1]; tumour line A,5.62 µM (active)
same,Potency,astro,inactive
C/C(=C\c1csc(C)n1)[C@@H]1C[C@@H]2O[C@]2(C)CCC[C@H](C)[C@H](O)[C@@H](C)C(=O)C(C)(C)[C@@H](O)CC(=O)O1,"activity, negative = cell killing",[1]; [5],-25.2%
same,"activity, negative = cell killing",[1]; [6],-19.9%
same,Potency,[4],inactive
CCC(=O)O[C@@](Cc1ccccc1)(c1ccccc1)[C@@H](C)CN(C)C,"activity, negative = cell killing","[1]; at 20 µM (top of the series), tumour line C",2.51%
same,"activity, negative = cell killing",[1]; [9],-6.39%
same,"activity, negative = cell killing","[1]; at 21.2 µM (top of the series), tumour line D",-21.4%
same,Potency,astro,inactive
C=CC[C@]1(O)CC[C@H]2[C@@H]3CCC4=CCCC[C@@H]4[C@H]3CC[C@@]21C,"activity, negative = cell killing",[1]; [7],-3.65%
same,Potency,[1]; tumour line A,12.6 µM (active)
same,Potency,astro,inactive
C[C@H]1CCC[C@H](O)CCCCCc2cc(O)cc(O)c2C(=O)O1,"activity, negative = cell killing",[1]; [7],1.42%
same,Potency,[1]; tumour line A,12.6 µM (active)
same,Potency,[1]; tumour line D,35.5 µM (active)
same,Potency,astro,inactive
same,max response,[2],-2.32%
O=C(CS(=O)C(c1ccccc1)c1ccccc1)NO (stereo not drawn),"activity, negative = cell killing",[1]; [5],-1.04%
same,"activity, negative = cell killing",[1]; [8],-19.6%
same,"activity, negative = cell killing",[1]; [7],-22%
same,Potency,astro,inactive
c1csc(C2(N3CCCCC3)CCCCC2)c1,"activity, negative = cell killing",[1]; [5],-10.4%
same,"activity, negative = cell killing",[1]; [6],-7.27%
same,"activity, negative = cell killing",[1]; [7],-24.6%
same,Potency,astro,inactive
COCC(C)N(C(=O)CCl)c1c(C)csc1C (stereo not drawn),"activity, negative = cell killing",[1]; [5],-13.4%
same,"activity, negative = cell killing",[1]; [6],-11.3%
same,"activity, negative = cell killing",[1]; [7],-13.3%
same,Potency,astro,inactive
same,max response,[2],2.96%
COc1ccc(OC)c([C@@H](O)[C@H](C)N)c1,"activity, negative = cell killing",[1]; [5],-15.8%
same,"activity, negative = cell killing",[1]; [6],-1.31%
same,"activity, negative = cell killing",[1]; [7],-18.1%
same,Potency,astro,inactive
c1ccc(C2(N3CCCC3)CCCCC2)cc1,"activity, negative = cell killing",[1]; [7],-27.4%
same,Potency,[1]; tumour line A,11.2 µM (active)
same,Potency,astro,inactive
CC(C)(C)c1cc(O)ccc1O,"activity, negative = cell killing",[1]; [6],-24.6%
same,"activity, negative = cell killing",[1]; [7],3.11%
same,max response,[2],3.84% and -2.04% and 0.779%
O=[N+]([O-])c1ccc(F)c([N+](=O)[O-])c1,"activity, negative = cell killing",[1]; [5],-29.6%
same,Potency,[1]; tumour line A,20 µM (active)
same,Potency,[1]; tumour line C,14.6 µM (active)
same,outcome,[3],inactive
O=C1CCO1,"activity, negative = cell killing",[1]; [5],-1.82%
same,"activity, negative = cell killing",[1]; [6],6.37%
same,"activity, negative = cell killing",[1]; [7],-10.3%
same,Potency,astro,inactive
same,max response,[2],-3.35%
same,outcome,[3],inactive
S=C=S,"activity, negative = cell killing",[1]; [5],-6.17%
same,"activity, negative = cell killing",[1]; [6],-16.5%
same,"activity, negative = cell killing",[1]; [7],-10.7%
same,Potency,astro,inactive
same,max response,[2],-0.686%
same,outcome,[3],inactive
N#CN,"activity, negative = cell killing",[1]; [5],-13.5%
same,"activity, negative = cell killing",[1]; [6],-4.31%
same,"activity, negative = cell killing",[1]; [7],-5.37%
same,Potency,astro,inactive
same,max response,[2],6.95%
same,outcome,[3],inactive
ClC1=C(Cl)[C@]2(Cl)[C@@H]3[C@H]4C[C@H]([C@@H]5O[C@H]45)[C@@H]3[C@@]1(Cl)C2(Cl)Cl,"activity, negative = cell killing",[1]; [5],-22%
same,Potency,[1]; tumour line A,11.2 µM (active)
same,Potency,astro,inactive
C[C@H]1CC[C@@H]2[C@@H](C)[C@H]3[C@H](C[C@H]4[C@@H]5CC=C6CC(O[C@@H]7O[C@H](CO)[C@H](O)[C@H](O[C@@H]8O[C@H](CO)[C@@H](O)[C@H](O)[C@H]8O)[C@H]7O[C@H]7O[C@@H](C)[C@H](O)[C@@H](O)[C@H]7O)CC[C@]6(C)[C@H]5CC[C@]34C)N2C1 (stereo partly drawn),"activity, negative = cell killing",[1]; [7],-1.25%
same,Potency,[1]; tumour line B,22.4 µM (active)
same,Potency,astro,22.4 µM (active)
same,outcome,[3],inactive
